LmPK inhibitor = inhibitors of Leishmania mexicana pyruvate kinase. Q27686. purified LmPK, Kinase-Glo ATP luminescence, 1 h. Potency, µM (highest dose often 57.5 µM), inactives show top-dose activity change, negative = inhibition, usual class: inhibitors. 0.37% of 290,000 active. AID 1721; note: potency is the fitted concentration of half-maximal effect; % is set by controls: 0 for no effect and ±100 for the full control effect
Target sequence (Q27686 whole entry, looked up): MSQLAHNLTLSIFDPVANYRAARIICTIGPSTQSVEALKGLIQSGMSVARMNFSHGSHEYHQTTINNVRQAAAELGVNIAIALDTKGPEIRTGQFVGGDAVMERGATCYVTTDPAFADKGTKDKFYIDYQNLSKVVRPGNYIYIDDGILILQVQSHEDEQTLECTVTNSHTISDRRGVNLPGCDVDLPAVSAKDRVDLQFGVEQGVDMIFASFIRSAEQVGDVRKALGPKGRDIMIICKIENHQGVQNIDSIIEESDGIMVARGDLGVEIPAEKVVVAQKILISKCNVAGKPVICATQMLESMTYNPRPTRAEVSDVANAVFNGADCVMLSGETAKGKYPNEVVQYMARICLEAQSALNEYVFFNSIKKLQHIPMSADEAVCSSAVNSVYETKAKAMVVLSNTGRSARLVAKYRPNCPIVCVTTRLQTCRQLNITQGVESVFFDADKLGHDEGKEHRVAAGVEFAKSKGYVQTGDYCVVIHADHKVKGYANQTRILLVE
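0.1 nM LmPK, 0.5 mM PEP, 0.1 mM ADP; 50 mM imidazole pH 7.2, 7 mM MgCl2, 50 mM KCl; 1 h RT. Kinase-Glo luminescence readout, normalized to no-enzyme (full inhibition) and uninhibited wells.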
Shiga toxin inh = inhibitors of Shiga toxin in Vero cells. AID 2315. Vero cells, Shiga toxin protein synthesis inhibition reporter. inhibition, % at 38.7 µM. 9.2% of 290,000 active; in the data active = inhibition mostly above about 28%, no sharp cut-off; inactive = mostly below about 43%; note: 0% is about no effect
Giardia FBPA inh = inhibitors of Giardia lamblia fructose-1,6-bisphosphate aldolase. A8B2U2. purified Giardia FBPA. Potency, µM (top dose mostly 59.6 µM), for inactives: at the highest dose activity, negative = inhibition, most hits filed as inhibitors. 0.71% of 290,000 active; note: potency is the fitted concentration of half-maximal effect; % is set by controls: 0 for no effect and ±100 for the full control effect; nearly all actives have a fitted effect of over 55% in size
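Giardia FBPA (40 nM reagent) was preincubated 10 min at RT with compound (up to 57.5 uM final), then substrate plus GAPDH/TPI/NAD/arsenate coupling system with diaphorase/resazurin was added; resorufin fluorescence (525/598 nm) was read after 20 min.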
RE007 growth inh = less growth of the S. pombe RE007 Vpr strain | S. pombe RE007 Vpr strain, BacTiter-Glo ATP luminescence, 24 h | Potency, µM (highest dose often 92.2 µM), for the others: at the highest dose activity change, negative = less growth, most hits filed as inhibitors | 0.21% of 360,000 active | AID 651644; active = well fitted falling curve with a large enough effect; inconclusive = small, poorly fitted or top-dose-only effect; inactive = no such curve, though single readings can be large or run the other way; note: potency is the fitted concentration of half-maximal effect; % is set by controls: 0 for no effect and ±100 for the full control effect; nearly all actives have a fitted effect of over 50% in size
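Fission yeast strain RE007, carrying one chromosomally integrated HIV-1 vpr copy, was seeded at OD 0.01 in PMG+AL medium with 23 nL pinned compound. After 24 h at 30 °C and 99% humidity, viability was read by BacTiter-Glo luminescence.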
Tb PYK inh = T. brucei pyruvate kinase inhibition; Q57TT1; 0.12% of 410,000 active; AID 624173; TbPYK enzyme, Kinase-Glo Plus ATP luminescence, 45 min; Potency, µM (top dose mostly 76.8 µM), without a hit: at the highest dose activity, negative = inhibition, hits mostly inhibitors; note: potency is the fitted concentration of half-maximal effect; % is set by controls: 0 for no effect and ±100 for the full control effect; nearly all actives have a fitted effect of over 50% in size
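Assay buffer: 50 mM TEA pH 7.2, 100 mM KCl, 10 mM MgCl2, 0.05% BSA, 0.01% Tween-20. Pyruvate kinase from T. brucei plus substrate met compound, then ADP (130 uM final). Luminescence was read post 45 min RT.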
Cycloheximide cs = affects cycloheximide protein synthesis inhibition readout, counter-screen. cell reporter, cycloheximide protein synthesis inhibition counterscreen. 12% of 300,000 active. max response, %; in the data active = max response mostly above about 13%, no sharp cut-off; inactive = mostly below about 14%; note: read at 38.3 µM for the half of the compounds with a filed dose; 0% is about no effect
The depositor's hits bear a star; ? = inconclusive; · = no result given; [ ] = remark or other dose. The sample as a whole holds a higher share of hits than the screen did. Unless noted, calls come from the whole dose curve; as a rule, active = well fitted curve in the direction sought with a large enough effect; inconclusive = small, poorly fitted or top-dose-only effect, or another doubt; inactive = no such curve, though single readings can be large; an effect the other way counts as inactive or inconclusive.

SMILES	LmPK inhibitor	Shiga toxin inh	Giardia FBPA inh	RE007 growth inh	Tb PYK inh	Cycloheximide cs
COc1ccc(-c2nc3c(n2O)CCC/C3=N\O)cc1	-15.0%	76.7	-21.2%	-6.7%	-7.5%	27.3*
COCCCNc1nc2c(-c3ccc(C)cc3)nnn2c2ccccc12	2.7%	71.8*	-3.5%	1.4%	-2.3%	38.5*
Cc1cc2oc(=O)cc(C)c2c2occ(-c3ccc(Cl)cc3)c12	·	·	·	·	-7.5%	·
O=C(C[n+]1ccc2ccccc2c1)c1ccccc1	-0.2%	39.4	-6.9%	-15.7%	-4.9%	20.4*
CCOC(=O)/C(C#N)=C\c1cc(C)n(-c2ccccc2)c1C	-0.1%	82.1*	-4.3%	-10.6%	-0.5%	55.1*
COc1cccc(C2=NO[C@@H]3C(=O)N(Cc4ccccc4)C(=O)[C@H]23)c1OC	7.9%	27.3	-7.3%	-8.7%	2.2%	4.1
Cc1nnc(SCC(=O)NC(C)(C)C)n1CCc1ccccc1	-0.8%	7.8	1.1%	9.8%	4.4%	10.9*
CC(C)Cc1nnc(NC(=O)c2cc3c(s2)CCC3)s1	-1.2%	54.6*	-0.2%	1.5%	-3.7%	17.3*
O=c1[nH]c(CSc2nc(-c3ccc(F)cc3)cs2)nc2ccccc12	2.7%	-9.7	4.2%	6.6%	-2.5%	-2.8
CN=C1C([N+](=O)[O-])=CC=C2C1=NC1(CCCCC1)N2O	-29.7%	0.2	5µM*	-20.9%	-13.1%	-1.9
CCOC(=O)CNC(=O)O[C@@H]1C(=O)c2cc(OC)ccc2O[C@H]1c1ccc(OC)c(Br)c1	·	·	-0.9%	·	·	·
COc1ccc(CCC(=O)OC(C)C(=O)c2ccc(C)cc2)cc1 (configuration not stated)	-1.4%	-10.4	-2.6%	7.6%	1.5%	-3.8
Cc1[nH]c2ccccc2c1C(=O)COC(=O)C1CCC1	1.0%	40.2	-1.9%	-2.7%	-1.7%	23.1*
Cc1ccc(OCCc2csc(N)n2)cc1	1.1%	54.1*	-0.7%	-10.6%	0.3%	34.2*
NS(=O)(=O)c1cccc(NC(=O)COC(=O)/C(=C/c2cccs2)c2cccs2)c1	0.5%	-11.4	-6.3%	3.1%	-10.7%	-1.8
CCC(=O)NNC(=O)Cc1c(C)n(C(=O)c2ccc(Cl)cc2)c2ccc(OC)cc12	0.9%	-5.3	0.7%	0.1%	-0.7%	-4.0
Cc1cccc(NC(=O)c2c(O)c3ccccc3n(C)c2=O)c1	-0.2%	·	2.4%	8.5%	-1.8%	24.9*
COCCNC(=O)CCc1nnc(C2(c3ccc(Cl)cc3)CCC2)o1	-20.8%	13.2	-1.4%	5.5%	5.7%	6.7
CCOc1ccc(NC(=O)NCCc2c(C)nn(C)c2C)cc1	·	·	·	·	3.9%	·
Cc1ccc(C)c2c1c1ccccc1n2C	1.2%	41.6	-0.1%	-11.8%	-1.5%	19.7*
CCC(CC)C(=O)Nc1nc2c(s1)CC(C)CC2 (configuration not stated)	·	·	·	·	-6.2%	·
CCOC(=O)Cc1csc(NC(=O)c2ccc(OC)c(OC)c2)n1	-1.1%	-14.7	1.1%	-9.0%	-0.3%	1.7
CC(C)(C)OC(=O)NCCc1nnc(SCc2ccccc2Cl)o1	6.0%	7.7	-2.3%	-12.2%	-2.7%	-2.2
COC(=O)CNc1c(-c2ccccc2)nc2ccc(Br)cn12	-9.4%	50.0*	-6.2%	-26.0%	-2.4%	42.0*
CCCc1nnc(NC(=O)CSc2nc3ccccc3[nH]2)s1	0.6%	44.0*	1.1%	3.0%	1.0%	19.2*
SMILES	LmPK inhibitor	Shiga toxin inh	Giardia FBPA inh	RE007 growth inh	Tb PYK inh	Cycloheximide cs
CCOc1ccc(NC(=O)CCC(=O)NNC(=O)c2ccco2)cc1	-1.7%	1.5	6.1%	6.3%	-4.3%	-0.9
Cn1nccc1C(=O)Nc1ccn(C23CC4CC(CC(C4)C2)C3)n1	0.9%	68.1*	6.3%	-4.2%	3.7%	44.5*
Cc1ccc2c(c1)c(=O)c(C(=O)c1ccncc1)cn2CC(=O)Nc1ccccc1Cl	·	·	·	·	-1.0%	·
COc1cc(C(=O)N2CCN(c3ccc(Nc4ccccc4)nn3)CC2)cc(OC)c1OC	·	·	·	·	-3.4%	·
NS(=O)(=O)c1ccc(N/C=C\C(=O)c2cccc3ccccc23)cc1	1.0%	10.4	-2.6%	24.4%	-1.4%	21.4*
COC(=O)Cc1ccc(NC(=S)Nc2ccccn2)cc1	8.3%	73.8*	-15.5%	7.9%	-4.3%	31.0*
O=C(N/N=C/c1c(O)n(Cc2ccccc2)c(=O)[nH]c1=O)c1ccncc1	0.2%	1.8	17.4%	-11.6%	-1.2%	-0.8
CC(NCCC1(C(C)C)CCOC(C)(C)C1)c1cccs1 (configuration not stated)	2.7%	27.3	-3.9%	-10.7%	-17.3%	8.8*
